Measured values: PubChem BioAssay (NCI)
The panel holds about 83,000 compounds, 20% with a hit somewhere; the sample as a whole holds those more often.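 Single-dose data. Exposure time 48 hours. Values below 10 considered active.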 Activity calls are given as the source filed them.

tested on: 786-0 renal; test: NCI-60 one-dose screen, 48 h (100 = growth as untreated, 0 = no growth, -100 = all killed); details: 10 µM unless noted

Row | Structure (SMILES) | growth
1 | Nc1ccc(S(=O)(=O)O)c2ccc(N=Nc3ccc(N=Nc4ccc(S(=O)(=O)O)cc4)c4ccccc34)c(O)c12 | 102% (inactive)
2 | CSc1ccc(-c2n[nH]nc2-c2cc3ccccc3s2)cc1 | 54.7% (inactive)
3 | COc1ccc(C(=O)COc2ccc(/C=C3\COc4ccc(OC)cc4C3=O)cc2)cc1 | 90.5% (inactive)
4 | COc1cc(C=Nc2oc(-c3ccccc3)c(-c3ccccc3)c2C#N)cc(CN2CCCCC2)c1O | 102% (inactive)
5 | O=C1CC[C@H](c2ccc(O)c3c2C(=O)[C@@H]2O[C@@H]2C3=O)c2cccc(O)c21 | 44.8% (inactive)
6 | C#CC(F)(F)[C@]1(O)CC[C@H]2[C@@H]3CCC4=CC(=O)CCC4=C3[C@@H](c3ccc(C(C)=O)cc3)C[C@@]21C | -41% (active)
7 | O=C(Cc1ccccc1Nc1c(Cl)cccc1Cl)NN1C(=O)/C(=C/c2ccc(Br)cc2)SC1=S | 98.9% (inactive)
8 | Cc1nn(-c2cc(=O)[nH]c3ccccc23)c(N)c1C#N | 105% (inactive)
9 | CCn1c(Cc2ccccc2Nc2c(Cl)cccc2Cl)nnc1SCC(=O)NN1C(=O)/C(=C/c2cc(OC)c(O)c(OC)c2)SC1=S | 26.3% (inactive)
10 | Cc1cc(C)nc(SC2=C(Nc3cc(Cl)ccc3O)C(=O)N(Cc3ccccc3)C2=O)n1 | 83.4% [30 µM] (inactive)
11 | CCN(CC)c1ccc(/C=N\NC(=O)/C=C/C=C/c2ccc3c(c2)OCO3)c(O)c1 | 47.2% (inactive)
12 | N#Cc1cnn(-c2nc3c(Cl)cccc3s2)c1N | 89.4% (inactive)
13 | COc1ccc(S(=O)(=O)N2CC3(COC3)C2)cc1NC(=O)c1[nH]c(C)c2c1CCCCC2=O | 56.5% (inactive)
14 | Cn1cc(C(=O)c2nc(-c3c[nH]c4ccc(F)cc34)no2)c2cc(F)ccc21 | 103% (inactive)
15 | O=C1C=C(OCC=C(Cl)Cl)C(=O)c2ccccc21 | 94.9% (inactive)
16 | Cc1cc(C)nc(SC2=C(Nc3cccc(Cl)c3)C(=O)N(Cc3ccccc3)C2=O)n1 | 72.1% [30 µM] (inactive)
17 | O=c1cc(CSc2nnc(-c3ccc(F)cc3)o2)c2ccc3ccccc3c2o1 | 104% (inactive)
18 | CCCn1c(=O)[nH]c(N)c([C@H]2c3ccccc3Oc3[nH]c(=O)n(CCC)c(=O)c32)c1=O | 82.7% (inactive)
19 | O=C(CCN1C(=O)/C(=C/c2ccc(Cl)cc2)SC1=S)NCCCN1CCOCC1 | 107% (inactive)
20 | Cc1nc2ccccc2n1C(=O)C[C@@H]1NC(=S)NC1=O | 101% (inactive)

Row | Structure (SMILES) | growth
21 | O=C(N=Nc1c(O)[nH]c2ccc(Br)cc12)c1cc(-c2ccccc2)on1 | 105% (inactive)
22 | C=C(C)C(=O)Nc1ccc(NC(C)C)cc1 | 96.8% (inactive)
23 | CC(O)CN1CC(O)=C(c2nc3ccccc3s2)C1=N (centres undefined) | 100% (inactive)
24 | O=c1c2c3c(sc2nc(N/N=C/c2cn(-c4ccccc4)nc2-c2ccc(Cl)cc2)n1Cc1ccccc1)CCCC3 | 95.2% (inactive)
25 | COc1cccc(-c2nn(C(C)(C)C)cc2-c2ccnc(NCCCNS(=O)(=O)c3ccc(C)cc3)c2)c1 | 103% (inactive)
26 | CSc1nc(Nc2cccc(NC(=O)CCl)c2)c(C#N)c(-c2cccc([N+](=O)[O-])c2)n1 | 73.2% (inactive)
27 | CSc1nc(Nc2cccc(NC(=O)/C(C#N)=C/c3c(Cl)cccc3Cl)c2)c(C#N)c(-c2cccc([N+](=O)[O-])c2)n1 | 54% (inactive)
28 | COc1ccc(-c2nc3ccc(-c4nc5ccc(N6CCN(c7ccccc7)CC6)cc5[nH]4)cc3[nH]2)cc1OC | -79.8% (active)
29 | COc1ccc(CCNc2nc3c(c(=O)n(Cc4ccc(Br)cc4)c(=O)n3C)n2C)cc1OC | 102% (inactive)
30 | C=CCSSc1ncnc2c1ncn2C1OC(CO)C(O)C1O (centres undefined) | 14.6% (inactive)
31 | Cc1ccc(NC(=O)C2CCC(CN3CCN(C)CC3)CC2)cc1Nc1nccc(-c2cccnc2)n1 (centres undefined) | 98.7% (inactive)
32 | COc1cc(/C=C/c2cc(O)c3cc(C(C)=O)c(=O)oc3c2)cc2c1O[C@]1(C)CC[C@@H](O)C(C)(C)[C@H]1C2 | -1.22% (active)
33 | C=CC(=O)Nc1cccc(Nc2nc(SC)nc(-c3cccc([N+](=O)[O-])c3)c2C#N)c1 | 63.8% (inactive)
34 | N#C/C(=C\c1ccc(-c2cc(C(F)(F)F)ccc2Cl)o1)c1nc(-c2ccco2)cs1 | 104% (inactive)
35 | COCCNc1ccc2c3c(cccc13)C(=O)N(CCN(C)C)C2=O | 32.1% (inactive)
36 | C=CC(=O)Nc1cccc(-c2nc(SC)nc(NCc3ccccc3)c2C#N)c1 | 66% (inactive)
37 | COC(=O)c1cccc(NC(=O)c2ccc(-c3cccc(N)c3)o2)c1 | 109% (inactive)
38 | N#Cc1c(-c2ccc(Cl)cc2)nc(N=Nc2c(O)[nH]c3ccc(Cl)cc23)nc1N1CCOCC1 | 103% (inactive)
39 | N#CN1CCC[C@H]1C(=O)N1CCc2c(-c3[nH]nc4ncccc34)cccc21 | 9.59% (active)
